Laboratory results as given in PubChem BioAssay (EPA / NIEHS).
Where “and” joins values, the source holds several entries; their conditions need not be identical. Equal entries are not always repeated. Some compounds were tested as several samples or in several runs, with calls that do not always agree. Calls of active or inactive are those of the source. The calls were made as follows: active = hit-call score of the fitted dose curve at least 0.9, where 1 is the maximum; inactive = score below 0.9.

The compounds below were run on Alpha-fetoprotein (AFP) gene, AFP (gene 174) (assay: LTEA_HepaRG_AFP: Life Technologies and Expression Analysis (LTEA) Assay for Alpha-fetoprotein (AFP) gene using HepaRG (AID 2283472;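 as to AC50: AFP transcript by TaqMan qRT-PCR normalized to ACTB GAPDH and POLR2A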)). Details: mRNA level, 48 h; actives raise or lower the signal.
Description: It is a marker of Undifferentiated hepatocyte.Data from the assay component LTEA_HepaRG_AFP was analyzed into 1 endpoint. This assay endpoint, LTEA_HepaRG_AFP, was analyzed with bidirectional fitting relative to DMSO as the negative control and baseline of activity. Using a type of inducible reporter, measures of mRNA induction for gain or loss-of-signal activity can be used to understand regulation of transcription factor activity. To generalize the intended target to other relatable targets, this assay endpoint is annotated to the background measurement intended target family, where the subfamily is assay control.
A total of 1060 chemcials from the ToxCast library were tested in eight-point concentration-response experiments. Cell culture and cytotoxicity assays were conducted at Thermo Fisher Scientific's Custom Services facility (Madison, WI). A single lot of human HepaRG cells (Thermo Fisher Scientific, Frederick, MD) was used for the cell culture experiments. 96-well format collagen type I coated plates of human HepaRG cells were prepared using established methods. Briefly, cryopreserved HepaRG cells were thawed, plated at a density of approximately 100,000 cells/well in HepaRG Thaw, Plate, and General Purpose media (HPRG770, Thermo Fisher Scientific), and incubated for 48 hours. 0.5% DMSO was selected as vehicle control to balance the requisite need of DMSO in HepaRG cultures to maintain differentiation (for example, baseline metabolism, proportions of hepatocytes vs. cholangiocytes), while enabling further hepatic receptor pathway activation (for example, PXR and CAR) in response to chemical exposure. 48 hours after plating, the culture medium was replaced with HepaRG Serum-Free Incudtion Media. Cells were exposed to each test chemical in duplicate and maintained in CO2 incubators for another 48 hours. Chemical plates were thawed to room temperature and 200x concentrations of treatment groups were prepared. 8-point conentration-reponse curves were made with the highest exposure at 100 uM, followed by half-log dilutions, all in 0.5% DMSO. Each test plate contained variouse controls, induction positive controls (1mM phenobarbital), cytotoxicity positive controls ([…] aflatoxin B1), vehicle controls (0.5% DMSO), and total lysis controls (0.5% DMSO). Cell morphology images were taken using an Essen IncuCyte FLR automated microscope, with six 96-well plates imaged in about 24 minutes. Images were captured and exported and JPEG files. Spent culture media was transfered to black-well plates for the LDH assay, and remaining media was sorted at -80 C for later use. Cells were treated with RLT buffer and frozen until shipped for gene expression analysis. Total RNA was isolated from the cell suspension in 75 uL of Buffer RLT (Qiagen, Germantown, MD 20874) by Quintiles/Expression Analysis (Durham, NC) using a custom isolation procedure. Total RNA from each plate well was transferred to a preamplification plate. Fluidigm's 96.96 Dynamic ArrayTM (Fluidigm, Amsterdam, the Netherlands) technology was used for gene expression analyses by quantitative reverse transcription polymerase chain reaction (qRT-PCR, performed by Quintiles/Expression Analysis, Durham, NC)89. Standard TaqManTM Assays (Applied Biosystems/ThermoFisher Scientific, Foster City, CA) were used to assess the expression of 93 genes selected based on their selectivity and sensitivity to important hepatic receptors known to be modulated by environmental chemicals; importance in human hepatocyte functionality; and hepatotoxicity. Three "housekeeping" endogenous control genes were also included and used for normalization: actin beta (ACTB), Glyceraldehyde 3 phosphate dehydrogenase (GAPDH) and RNA Polymerase II Subunit A (POLR2A). qRT-PCR was conducted according to the manufacturer's protocol.

SMILES | outcome | AC50
Clc1ccccc1-c1nnc(-c2ccccc2Cl)nn1 | inactive | 
N#Cc1c(Cl)c(Cl)c(Cl)c(C#N)c1Cl | inactive | 
OCCOc1ccccc1 | inactive | 
Oc1cc(Cl)ccc1Oc1ccc(Cl)cc1Cl | inactive | 51 µM (active)
O=S(=O)(O)C(F)(F)C(F)(F)C(F)(F)C(F)(F)C(F)(F)C(F)(F)C(F)(F)C(F)(F)F | inactive | 77.9 µM (active) and 80.1 µM (active) and 75.8 µM (active)
O=C(O)COc1ccc(Cl)cc1Cl | inactive | 
COP(=O)(OC)OC=C(Cl)Cl | inactive | 
C[C@H]1[C@H](c2ccc(Cl)cc2)SC(=O)N1C(=O)NC1CCCCC1 |  | 36.7 µM (active)
CC1(C)C(C=C(Cl)Cl)C1C(=O)OC(C#N)c1ccc(F)c(Oc2ccccc2)c1 (stereo not given) | inactive | 
O=C(O)CCCOc1ccc(Cl)cc1Cl | inactive | 
Oc1ccc(Cl)cc1Cc1ccccc1 | inactive | 82.5 µM (active) and 90 µM (active)
CNC(=O)CSP(=S)(OC)OC | inactive | 
CC1(c2ccc(Oc3ccccc3)cc2)OC(=O)N(Nc2ccccc2)C1=O (stereo not given) |  | 9.81 µM (active)
CCC(C)(NC(=O)c1cc(Cl)c(C)c(Cl)c1)C(=O)CCl (stereo not given) |  | 76 µM (active)
O=C(O)C(F)(F)C(F)(F)C(F)(F)C(F)(F)C(F)(F)C(F)(F)C(F)(F)F | inactive | 
N#CN | inactive | 
CCC(C)(C)C(=O)OC1=C(c2ccc(Cl)cc2Cl)C(=O)OC12CCCCC2 | inactive | 
CN1CSC(=S)N(C)C1 | inactive | 

SMILES | outcome | AC50
O=C(NC(=O)c1c(F)cccc1F)Nc1ccc(OC(F)(F)C(F)OC(F)(F)F)c(Cl)c1 (stereo not given) | inactive | 
CCC(C)Nc1c([N+](=O)[O-])cc(C(C)(C)C)cc1[N+](=O)[O-] (stereo not given) |  | 50 µM (active)
COc1nn(CSP(=S)(OC)OC)c(=O)s1 | inactive | 
O=C(Nc1ccccc1)Nc1cnns1 |  | 76.2 µM (active)
CCOC1Oc2ccc(OS(C)(=O)=O)cc2C1(C)C (stereo not given) |  | 72.3 µM (active)
CC(C)OC(=O)Nc1cccc(Cl)c1 | inactive | 
COP(=S)(OC)Oc1ccc([N+](=O)[O-])cc1 | inactive | 
CCc1ccc(C(=O)NN(C(=O)c2cc(C)cc(C)c2)C(C)(C)C)cc1 |  | 50 µM (active)
CNC(=O)/C=C(\C)OP(=O)(OC)OC | inactive | 
COP(=S)(OC)Oc1ccc(SC)c(C)c1 |  | 10.3 µM (active)
ClC1C(Cl)C(Cl)C(Cl)C(Cl)C1Cl (stereo not given) | inactive | 19.5 µM (active)
O=[N+]([O-])c1c(Cl)c(Cl)c(Cl)c(Cl)c1Cl | inactive | 
CNC(=O)Oc1ccccc1OC(C)C | inactive | 
CCCN(CCOc1c(Cl)cc(Cl)cc1Cl)C(=O)n1ccnc1 |  | 22.5 µM (active)
CC[C@H](C)[C@H]1O[C@]2(C=C[C@@H]1C)C[C@@H]1C[C@@H](C/C=C(\C)[C@@H](O[C@H]3C[C@H](OC)[C@@H](O[C@H]4C[C@H](OC)[C@@H](O)[C@H](C)O4)[C@H](C)O3)[C@@H](C)/C=C/C=C3\CO[C@@H]4[C@H](O)C(C)=C[C@@H](C(=O)O1)[C@]34O)O2 (tested in a mixture with another compound) | inactive | 
CC(C)N(C(=O)COc1nnc(C(F)(F)F)s1)c1ccc(F)cc1 |  | 37.6 µM (active)
CNC(=O)Oc1cccc(N=CN(C)C)c1 | inactive | 
CCN(CC)C(=O)SCc1ccc(Cl)cc1 | inactive | 
